From the supplement of paper PMC9588786
Structures can show the parent of a compound that is named as a salt. ± gives the standard deviation of the averaged measurements.
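Note: viability read as CCK-8 absorbance at 450 nm in cells co-exposed to the GPX4 inhibitor RSL3, relative to a 0.01% DMSO vehicle control.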

The compounds below were run on HT-1080 (assay: relative cell viability with RSL3 co-treatment (fraction of control); higher = stronger protection from RSL3-induced ferroptosis (higher viability)). Details: 10 µM.
`O=C(/C=C/c1ccc2ccccc2n1)c1ccncc1` was tested, and the relative cell viability was 0.64 ± 0.075. With `CCc1cnn2c(NCc3ccc[n+]([O-])c3)cc(N3CCCC[C@H]3CCO)nc12` the relative cell viability was 0.61 ± 0.1. With `Cc1cn(-c2cc(NC(=O)c3ccc(C)c(Nc4nccc(-c5cccnc5)n4)c3)cc(C(F)(F)F)c2)cn1` [Nilotinib (AMN-107)] the relative cell viability was 0.507 ± 0.021. `Nc1ccc(C(=O)Nc2cccc(-c3nc(N4CCOCC4)c4oc5ncccc5c4n3)c2)cn1` showed a relative cell viability of 0.303 ± 0.067. `Cc1ccc(S(=O)(=O)/C=C/C#N)cc1` showed a relative cell viability of 0.463 ± 0.042. For `CN1CCN(S(=O)(=O)c2ccc(-c3cnc(N)c(C(=O)Nc4cccnc4)n3)cc2)CC1`, the relative cell viability was 0.56 ± 0.087. Work on `COc1cc2c(Nc3ccc(NC(=O)c4ccccc4)cc3)ncnc2cc1OCCCN1CCOCC1` yielded a relative cell viability of 0.717 ± 0.23. In the case of `O=C1Nc2ccc(I)cc2/C1=C/c1cc(Br)c(O)c(Br)c1`, the relative cell viability is reported as 0.573 ± 0.2. `COc1cc2nccc(Oc3ccc(NC(=O)C4(C(=O)Nc5ccc(F)cc5)CC4)cc3)c2cc1OC` showed a relative cell viability of 0.7 ± 0.21. `COc1cc2nccc(Oc3ccc(NC(=O)NC4CC4)c(Cl)c3)c2cc1C(N)=O` [Lenvatinib (E7080)] was tested, and the relative cell viability was 0.56 ± 0.12. Compound `CN(C)Cc1cccc(N/C(=C2\C(=O)Nc3cc(C(N)=O)ccc32)c2ccccc2)c1` has a relative cell viability of 0.627 ± 0.045. `CO[C@@H](C)Cn1c(=O)n(C)c2cnc3ccc(-c4cncc(C(C)(C)O)c4)cc3c21` showed a relative cell viability of 0.457 ± 0.13. `Cc1cc(O)c2c(c1)C(=O)c1cccc(O)c1C2=O` [Chrysophanic Acid] showed a relative cell viability of 0.6567 ± 0.0058. With `CCOC(=O)c1cnc2ccc(-c3cncc(NS(=O)(=O)c4ccccc4)c3)cn12` the relative cell viability was 0.717 ± 0.09. Work on `C[C@@H]1COC(Nc2ccc3ncnc(Nc4ccc(OCc5nccs5)c(Cl)c4)c3c2)=N1` [Varlitinib] yielded a relative cell viability of 0.597 ± 0.1. With `CCC(=O)Nc1cccc(Oc2nc(Nc3ccc(N4CCN(C)CC4)cc3OC)ncc2Cl)c1` the relative cell viability was 0.803 ± 0.097. Compound `CN(C)C/C=C/C(=O)Nc1cc2c(Nc3ccc(F)c(Cl)c3)ncnc2cc1O[C@H]1CCOC1` [Afatinib (BIBW2992)] has a relative cell viability of 0.72 ± 0.061. Compound `CN(C)CCCn1cc(C2=C(c3c[nH]c4ccccc34)C(=O)NC2=O)c2ccccc21` has a relative cell viability of 0.837 ± 0.045. Compound `C[C@@]1(C(=O)Nc2ccc(F)nc2)CCCN1c1nc(Nc2cc(C3CC3)n[nH]2)c2cccn2n1` has a relative cell viability of 0.483 ± 0.05. With `COc1cc(-c2cc(-c3ccc(N4CCNCC4)cc3)cnc2C)cc(OC)c1OC` the relative cell viability was 0.74 ± 0.075. With `FC(F)(F)c1ccc(/C=C/c2nc(COc3ccc(CCCCn4ccnn4)cc3)co2)cc1` [Mubritinib (TAK 165)] the relative cell viability was 0.653 ± 0.1. Compound `Cc1c(Cn2c(C)nc3c(C(=O)O)cc(N4CCOCC4)cc32)cccc1C(F)(F)F` has a relative cell viability of 0.823 ± 0.045. `CNCc1ccc(-c2cc(-c3nc(-c4ccc(S(=O)(=O)C(C)C)cc4)cnc3N)on2)cc1` gave a relative cell viability of 0.47 ± 0.026. `O=C1c2ccc(Nc3ccc(F)cc3F)cc2CCc2ccc(OC[C@H](O)CO)cc21` [Skepinone-L] showed a relative cell viability of 0.513 ± 0.12. `C=CC(=O)Nc1cccc(Nc2nc(Nc3ccc(NC4CN(CCF)C4)cc3OC)ncc2C(F)(F)F)c1` was tested, and the relative cell viability was 0.443 ± 0.068. With `Cc1cc(NC(=O)c2cccc(NC(=O)/C=C/CN(C)C)c2)ccc1Nc1nccc(-c2cccnc2)n1` the relative cell viability was 0.407 ± 0.086. Work on `CS(=O)(=O)N1CCN(Cc2cc3nc(-c4cccc5[nH]ncc45)nc(N4CCOCC4)c3s2)CC1` [Pictilisib (GDC-0941)] yielded a relative cell viability of 0.547 ± 0.11. Work on `COc1cc2ncnc(Nc3ccc(F)c(Cl)c3)c2cc1OCCCN1CCOCC1` [Gefitinib (ZD1839)] yielded a relative cell viability of 0.66 ± 0.072. In the case of `O=C(Nc1cccnc1)c1cc(-c2ccnc(F)c2)ccc1OCc1ccccc1`, the relative cell viability is reported as 0.627 ± 0.06. `N#Cc1c(Oc2ccc(F)c(NC(=O)Cc3cccc(C(F)(F)F)c3)c2)ccc2nc(NC(=O)C3CC3)sc12` gave a relative cell viability of 0.797 ± 0.032. Work on `Cc1ccc(NC(=O)c2ccc(CN3CCN(C)CC3)cc2)cc1Nc1nccc(-c2cccnc2)n1` [Imatinib Mesylate (STI571)] yielded a relative cell viability of 0.733 ± 0.17. `OC(c1cc(-c2ccc(Cl)cc2)nc2ccccc12)C1CCCCN1` (centres undefined) [Vacquinol-1] gave a relative cell viability of 0.0533 ± 0.035. With `CCCNC(=O)c1cn2ncnc(Nc3cc(C(=O)NC4CC4)ccc3C)c2c1C` the relative cell viability was 0.78 ± 0.04. In the case of `CN1CC[C@H](c2c(O)cc(O)c3c(=O)cc(-c4ccccc4Cl)oc23)[C@H](O)C1` [Flavopiridol (Alvocidib)], the relative cell viability is reported as 0.49 ± 0.13. For `CC(C)c1cnn2c(NCc3ccccc3)cc(NCCCCCCN)nc12`, the relative cell viability was 0.623 ± 0.085. Work on `O=C(NOC[C@H](O)CO)c1ccc(F)c(F)c1Nc1ccc(I)cc1F` yielded a relative cell viability of 0.897 ± 0.032. `Oc1c2ccccc2c2c3c(cccc13)N=N2` gave a relative cell viability of 0.71 ± 0.036. Compound `COc1ccc(COc2cc3oc(=O)c4cc(C(C)O)ccc4c3cc2OC)cc1` (centres undefined) [Palomid 529 (P529)] has a relative cell viability of 0.537 ± 0.2. `Oc1ccc(Nc2nc(-c3ccc(Cl)cc3)cs2)cc1` showed a relative cell viability of 0.66 ± 0.095.
